High-throughput results deposited in PubChem by National Center for Advancing Translational Sciences (NCATS).
Cycloheximide cs: counter-screen hit for Shiga toxin inhibitors, cycloheximide; max response, %; hit rate 12% among 300,000; cell reporter, cycloheximide protein synthesis inhibition counterscreen; in the data active = max response mostly above about 13%, no sharp cut-off; inactive = mostly below about 14%; note: read at 38.3 µM for the half of the compounds with a filed dose; 0% is about no effect
Pf growth 96h: inhibits malaria parasite growth, 96 h. P. falciparum luciferase reporter growth, 96 h. Potency, µM (series often up to 28.7 µM), for the others: at the highest dose activity change, negative = inhibition, usual class: inhibitors. hit rate 6.9% among 320,000. AID 504834; active = well fitted inhibition curve with a large enough effect; inconclusive = small, poorly fitted or top-dose-only effect, or another doubt; inactive = no such curve, though single readings can be large or run the other way; note: potency is the fitted concentration of half-maximal effect; % is set by controls: 0 for no effect and ±100 for the full control effect
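Delayed-death screen, second-generation endpoint: infected erythrocytes, 2% hematocrit, 0.05% parasitemia final; 96 hours at 37 C, 5% CO2; luciferase detection reagent; luminescence decrease equals reduced growth.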
NS1 inh: blocks influenza NS1 protein function; Potency, µM (series often up to 46.1 µM), for inactives: at the top dose activity, positive = more growth; hit rate 0.4% among 270,000; note: potency is the fitted concentration of half-maximal effect; actives are rising curves; nearly all actives have a fitted effect of over 50% in size
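Recovery from NS1-induced slow growth read by OD600 in budding yeast switched to galactose assay medium (pH 6.0, -URA) at 1:100 dilution. Compound 23 nl per well; the matching strain lacking NS1 serves as control.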
SARS PLpro yeast: inhibitors of SARS-CoV papain-like protease in yeast. S. cerevisiae expressing SARS-CoV PLpro, growth rescue. Potency, µM (top dose mostly 32.9 µM), inactives show top-dose activity, positive = growth rescue, most hits filed as activators. hit rate 0.19% among 330,000. AID 485353; note: potency is the fitted concentration of half-maximal effect; 0% is about no effect; nearly all actives have a fitted effect of over 55% in size
Pf growth 48h: P. falciparum growth inhibition at 48 hours (one generation); P. falciparum luciferase growth in erythrocytes, 48 h; Potency, µM (doses to about 28.7 µM), for inactives: at the top dose activity change, negative = inhibition, actives largely listed as inhibitors; hit rate 5.9% among 310,000; AID 504832; active = well fitted inhibition curve with a large enough effect; inconclusive = small, poorly fitted or top-dose-only effect, or another doubt; inactive = no such curve, though single readings can be large or run the other way; note: potency is the fitted concentration of half-maximal effect; % is set by controls: 0 for no effect and ±100 for the full control effect
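Luminescence readout; reporter = integrated firefly luciferase in P. falciparum. RBC culture at 2% hematocrit, 0.1% parasitemia final, 37 C/5% CO2; decreased signal taken as growth inhibition.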
Shiga toxin inh: inhibitors of Shiga toxin in Vero cells; inhibition, % at 38.7 µM; hit rate 9.2% among 290,000; Vero cells, Shiga toxin protein synthesis inhibition reporter; in the data active = inhibition mostly above about 28%, no sharp cut-off; inactive = mostly below about 43%; note: 0% is about no effect
The depositor's hits bear a star; ? = inconclusive; . = not tested or not shown; + = active, no number. This is a sample that favours compounds with a hit; in the whole collection about 21% have one here. Unless noted, calls come from the whole dose curve.

SMILES	Cycloheximide cs	Pf growth 96h	NS1 inh	SARS PLpro yeast	Pf growth 48h	Shiga toxin inh
Cc1cccc(NC(=O)CCc2ccccc2)c1	54*	-23%	.	-5%	171%	111
O=[N+]([O-])c1ccc(N2CCN(S(=O)(=O)c3ccc(Cl)cc3)CC2)cc1NCc1cccnc1	1	?	1%	1%	7.4µM*	-14
CCN(CC)C(=O)c1sc2nc(-c3ccc(OC)cc3)cn2c1C	38*	?	-67%	-1%	249%	77*
CCOc1ccc(NC(=O)CN(C)C(=O)c2cccnc2Sc2ccccc2Cl)cc1OCC	.	13%	.	-3%	?	.
COc1cc(/C=N/NC(=O)c2cc(-c3cccs3)nc3ccccc23)ccc1O	15	?	3%	0%	?	45*
O=C(O)c1ccc2c(c1)C(=O)N([C@H](Cc1ccc(C(F)(F)F)cc1)C(=O)O)C2=O	-2	13%	.	-7%	?	-6
C/C(CCc1ccc2c(c1)OCO2)=N\NC(=O)c1ccccc1Cl	24*	0%	18%	2%	16%	13
O=C(Nc1cccc2ccccc12)c1ccc([N+](=O)[O-])cc1	14*	7.4µM*	-11%	2%	27%	21
c1ccc(CCn2cnc3ccccc32)cc1	29*	84%	.	2%	25%	25
CCCc1ccc(Oc2cc(C)nc(N3CCOCC3)n2)cc1	9	-2%	-29%	13%	36%	23
COc1ccc2c(=O)c3c(=O)n(CCc4ccccc4)c(C(C)C)nc3oc2c1	-1	5.2µM*	1%	0%	7.4µM*	-5
COc1cc(Cl)ccc1OCc1cc(C(=O)N2C[C@H]3CC[C@H]2C3)no1	55*	3%	-33%	-1%	48%	108*
COc1ccc(C/C(C)=N/NC(=S)Nc2ccccc2)cc1	42	80%	-22%	11µM*	61%	86*
O=C(OCC(=O)N1CCc2ccccc2C1)c1cc(=O)[nH]c2ccccc12	33*	10%	-61%	-2%	8%	59*
Cc1cc(C)n2nc(C(=O)N/N=C/c3c4ccccc4cc4ccccc34)nc2n1	-1	12µM*	23%	6%	-9%	6
O=C(CNCc1ccccc1)NC1C2CC3CC(C2)CC1C3 (stereo not given)	14*	?	-12%	1%	42%	.
N=c1c2c(ncn1Cc1ccco1)Oc1ccc3ccccc3c1C2c1ccccc1 (stereo not given)	20*	?	?	-33%	10µM*	+
CCCC(=O)N/C(N)=N/c1nc2ccccc2o1	51*	421%	-5%	-3%	273%	87*
NC(=O)c1cccnc1Nc1ccccc1F	29*	103%	-16%	-8%	68%	28*
CC(C(=O)NC1CCCC1)N1CCN(Cc2ccccc2)CC1 (stereo not given)	1	75%	.	-1%	34%	-23
CCCc1nnc(NC(=O)CCC(=O)N2CCN(C3c4ccccc4-c4ccccc43)CC2)s1	0	72%	16%	4%	21%	-8
CN(c1ccccc1)S(=O)(=O)c1ccc(C(=O)Nc2nnc(-c3ccco3)o2)cc1	-3	7.4µM*	.	12%	?	-4
COc1ccc(-c2noc(COc3ccccc3OC)n2)cc1OC	13*	22%	-33%	-1%	7%	50*
O=C(Nc1c(F)cccc1F)c1ccc2c(c1)CCN2S(=O)(=O)c1ccccc1	-3	72%	17%	12%	-23%	-9
Cc1ccc(CNC(=O)CSCc2ccccc2F)cc1	39*	?	.	0%	110%	55
COc1ccccc1C(=O)Nc1ccnn1C1CCN(Cc2ncc[nH]2)CC1	12	?	-10%	-3%	13%	-4
Cc1ccc(NC(=O)c2ccccc2-c2cc(C)no2)cc1	3	12%	6%	-2%	?	-6
O=C(Cc1ccc(O)cc1)NCCNC(=S)NCc1ccccc1	6	?	3%	2%	?	8
COCCCn1c(SCC(=O)NC2CCS(=O)(=O)C2)nnc1-c1ccc(Cl)cc1 (stereo not given)	.	23%	.	-19%	13%	.
